Among all 5,500 compounds or so, about 2,000 (36%) were called active. Inconclusive results (about 18%) are left out. Rule as the data show it: active = normalized growth mostly below about 0.91 (no sharp cut-off); inconclusive = no clear call, values can overlap the other calls; inactive = mostly above about 0.92. The list shows a part of the results.
Test: chemical genetic growth profiling, strain panel (AID 1159580);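 also: tested at 20 µM; growth read once vehicle control cultures reached saturation at 30 °C; 1 = growth at the plate median or of vehicle wells; lower values mean less growth of the strain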
Conditions: growth OD

Measured: normalized growth

Nc1c2c(nc3ccccc13)CCCC2O (stereo not drawn)
inactive: S. cerevisiae deletion strains, locus YJR066W, strain TOR1, active compounds read low 0.916 | S. cerevisiae deletion strains, locus YJR075W, strain HOC1, active compounds read low 0.987 | S. cerevisiae deletion strains, locus YKL009W, strain mrt4, active compounds read low 0.976 | S. cerevisiae deletion strains, locus YKL068W, active compounds read low 0.987 | S. cerevisiae deletion strains, locus YKL085W, strain MDH1 (second series), active compounds read low 0.991 | S. cerevisiae deletion strains, locus YKL085W, strain MDH1, active compounds read low 0.991 | S. cerevisiae deletion strains, locus YKL160W, strain elf1, active compounds read low 1.01 | S. cerevisiae deletion strains, locus YKL190W, strain CNB1, active compounds read low 1.01 | S. cerevisiae deletion strains, locus YKR001C, strain vps1, active compounds read low 0.989 | S. cerevisiae deletion strains, locus YKR026C, strain gcn3, active compounds read low 1.01 | S. cerevisiae deletion strains, locus YKR091W, strain srl3, active compounds read low 0.998 | S. cerevisiae deletion strains, locus YLL001W, strain dnm1, active compounds read low 0.983 | S. cerevisiae deletion strains, locus YLL026W, active compounds read low 0.996 | S. cerevisiae deletion strains, locus YLL041C, strain sdh2, active compounds read low 1.02 | S. cerevisiae deletion strains, locus YLR027C, strain aat2, active compounds read low 1.01 | S. cerevisiae deletion strains, locus YLR039C, strain RIC1, active compounds read low 1.01 | S. cerevisiae deletion strains, locus YLR058C, strain SHM2, active compounds read low 1.01 | S. cerevisiae deletion strains, locus YLR102C, strain apc9, active compounds read low 0.984 | S. cerevisiae deletion strains, locus YLR113W, strain HOG1, active compounds read low 1.03 | S. cerevisiae deletion strains, locus YLR221C, strain rsa3, active compounds read low 1.02 | S. cerevisiae deletion strains, locus YLR258W, strain gsy2, active compounds read low 0.996 | S. cerevisiae deletion strains, locus YLR262C, strain YPT6 (second series), active compounds read low 1.01 | S. cerevisiae deletion strains, locus YLR262C, strain YPT6, active compounds read low 0.963 | S. cerevisiae deletion strains, locus YLR268W, strain sec22, active compounds read low 0.966 | S. cerevisiae deletion strains, locus YLR320W, strain mms22, active compounds read low 1.01 | S. cerevisiae deletion strains, locus YLR330W, strain CHS5, active compounds read low 0.989 | S. cerevisiae deletion strains, locus YLR342W, strain FKS1 (second series), active compounds read low 1.01 | S. cerevisiae deletion strains, locus YLR342W, strain FKS1, active compounds read low 1.01 | S. cerevisiae deletion strains, locus YLR357W, strain rsc2, active compounds read low 0.975 | S. cerevisiae deletion strains, locus YLR370C, strain arc18, active compounds read low 1 | S. cerevisiae deletion strains, locus YLR371W, strain rom2, active compounds read low 0.98 | S. cerevisiae deletion strains, locus YLR384C, strain iki3, active compounds read low 1 | S. cerevisiae deletion strains, locus YLR418C, strain cdc73, active compounds read low 1.02 | S. cerevisiae deletion strains, locus YML016C, strain PPZ1, active compounds read low 1.01 | S. cerevisiae deletion strains, locus YML032C, strain rad52, active compounds read low 0.99 | S. cerevisiae deletion strains, locus YML120C, strain ndi1, active compounds read low 1.03 | S. cerevisiae deletion strains, locus YML124C, strain tub3, active compounds read low 0.998 | S. cerevisiae deletion strains, locus YMR058W, strain fet3, active compounds read low 1.02 | S. cerevisiae deletion strains, locus YMR078C, strain ctf18, active compounds read low 0.993 | S. cerevisiae deletion strains, locus YMR125W, strain sto1, active compounds read low 0.997 | S. cerevisiae deletion strains, locus YMR129W, active compounds read low 0.999 | S. cerevisiae deletion strains, locus YMR205C, strain PFK2, active compounds read low 0.996 | S. cerevisiae deletion strains, locus YMR223W, strain ubp8, active compounds read low 0.987 | S. cerevisiae deletion strains, locus YMR231W, strain pep5, active compounds read low 0.999 | S. cerevisiae deletion strains, locus YMR307W, strain GAS1, active compounds read low 1.08 | S. cerevisiae deletion strains, locus YNL067W, strain RPL9B, active compounds read low 1.01 | S. cerevisiae deletion strains, locus YNL071W, strain lat1, active compounds read low 1.01 | S. cerevisiae deletion strains, locus YNL128W, strain TEP1, active compounds read low 1.02 | S. cerevisiae deletion strains, locus YNL175C, strain NOP13, active compounds read low 1 | S. cerevisiae deletion strains, locus YNL183C, strain NPR1, active compounds read low 0.912 | S. cerevisiae deletion strains, locus YNL197C, strain WHI3, active compounds read low 0.968 | S. cerevisiae deletion strains, locus YNL209W, strain ssb2, active compounds read low 1.01 | S. cerevisiae deletion strains, locus YNL224C, strain SQS1, active compounds read low 1 | S. cerevisiae deletion strains, locus YNL233W, strain BNI4, active compounds read low 1.03 | S. cerevisiae deletion strains, locus YNL248C, strain rpa49, active compounds read low 0.992 | S. cerevisiae deletion strains, locus YNL250W, strain rad50, active compounds read low 1.01 | S. cerevisiae deletion strains, locus YNL271C, strain bni1, active compounds read low 0.981 | S. cerevisiae deletion strains, locus YNL298W, strain CLA4, active compounds read low 0.988 | S. cerevisiae deletion strains, locus YNL307C, strain MCK1, active compounds read low 0.993 | S. cerevisiae deletion strains, locus YNL322C, strain KRE1 (second series), active compounds read low 1.01 | S. cerevisiae deletion strains, locus YNR049C, strain mso1, active compounds read low 1.01 | S. cerevisiae deletion strains, locus YNR052C, strain pop2, active compounds read low 0.966 | S. cerevisiae deletion strains, locus YOL006C, strain TOP1, active compounds read low 1.13 | S. cerevisiae deletion strains, locus YOL012C, strain htz1 0.815 | S. cerevisiae deletion strains, locus YOL147C, strain pex11, active compounds read low 0.999 | S. cerevisiae deletion strains, locus YOR001W, strain rrp6, active compounds read low 1.03 | S. cerevisiae deletion strains, locus YOR061W, strain CKA2, active compounds read low 1.01 | S. cerevisiae deletion strains, locus YOR069W, strain VPS5, active compounds read low 1 | S. cerevisiae deletion strains, locus YOR070C, strain gyp1, active compounds read low 1.01 | S. cerevisiae deletion strains, locus YOR080W, strain dia2, active compounds read low 0.996 | S. cerevisiae deletion strains, locus YOR083W, strain WHI5 (second series), active compounds read low 0.986 | S. cerevisiae deletion strains, locus YOR083W, strain WHI5, active compounds read low 1.01 | S. cerevisiae deletion strains, locus YOR106W, strain vam3, active compounds read low 1 | S. cerevisiae deletion strains, locus YOR136W, strain idh2, active compounds read low 0.997 | S. cerevisiae deletion strains, locus YOR144C, strain elg1, active compounds read low 0.999 | S. cerevisiae deletion strains, locus YOR184W, strain ser1, active compounds read low 0.988 | S. cerevisiae deletion strains, locus YOR231W, strain MKK1, active compounds read low 0.977 | S. cerevisiae deletion strains, locus YOR265W, strain rbl2, active compounds read low 1 | S. cerevisiae deletion strains, locus YOR270C, strain vph1, active compounds read low 1.02 | S. cerevisiae deletion strains, locus YOR290C, strain snf2, active compounds read low 0.974 | S. cerevisiae deletion strains, locus YOR316C, strain cot1, active compounds read low 0.977 | S. cerevisiae deletion strains, locus YPL051W, strain arl3, active compounds read low 1.01 | S. cerevisiae deletion strains, locus YPL055C, strain LGE1, active compounds read low 1.06 | S. cerevisiae deletion strains, locus YPL078C, strain atp4, active compounds read low 1.01 | S. cerevisiae deletion strains, locus YPL106C, strain sse1, active compounds read low 1.01 | S. cerevisiae deletion strains, locus YPL240C, strain hsp82, active compounds read low 1.01 | S. cerevisiae deletion strains, locus YPL256C, strain CLN2, active compounds read low 0.962 | S. cerevisiae deletion strains, locus YPR119W, strain clb2, active compounds read low 0.976 | S. cerevisiae deletion strains, locus YPR141C, strain kar3, active compounds read low 0.982 | S. cerevisiae deletion strains, locus YPR163C, strain tif3, active compounds read low 0.973 | S. cerevisiae deletion strains, locus YPR167C, strain met16, active compounds read low 0.984 | S. cerevisiae deletion strains, strain wtn01, active compounds read low 0.993 | S. cerevisiae strains, strain wild type, active compounds read low 1.02

Reference: PubChem BioAssay AID1159580 (chemical genetic matrix, 2015)
